The values that follow come from PubChem BioAssay (NCATS).

Records with an inconclusive call do not appear. Active and inactive are the calls of the source. Calls come from the whole dose curve; as a rule, active = well fitted cell-killing curve with a large enough effect; inconclusive = small, poorly fitted or top-dose-only effect, or effect the other way; inactive = no such curve, though single readings can be large or run the other way.
Potency is the fitted concentration of half-maximal effect.

A short description of this assay: Quantitative High-Throughput drug screen in 47 multiple myeloma cell lines against the NCATS MIPE library collection: KMM1_JCRB cell viability assay (AID 1918960). Note: nearly all actives have a fitted effect of over 30% in size. Conditions: KMM1 myeloma viability, CellTiter-Glo ATP luminescence, 48 h; series mostly up to 45.8 µM; viability (% of DMSO): at the top concentration. An excerpt: PI: Beverly A. Mock Ph.D.
Laboratory of Cancer Biology and Genetics,
Center for Cancer Research, National Cancer Institute,
National Institute of Health, Bethesda, Maryland
Drug resistance and disease progression are common in multiple myeloma (MM) patients, underscoring the need for new therapeutic combinations. […] We hypothesized that effective combinations would reduce MYC expression and enhance p16 activity. […] These preclinical data identify potentially useful drug combinations for evaluation in drug-resistant MM and reveal potential mechanisms of combined drug sensitivity.
Described herein is the primary MIPE qHTS used to cherrypick compounds. Validated compounds were then further tested for potential synergistic activiy.
[1] Peat TJ, Gaikwad SM, Dubois W, Gyabaah-Kessie N, Zhang S, Gorjifard S, Phyo Z, Andres M, Hughitt VK, Simpson RM, Miller MA, Girvin AT, Taylor A, Williams D, D'Antonio N, Zhang Y, Rajagopalan A, Flietner E, Wilson K, Zhang X, Shinn P, Klumpp-Thomas C, McKnight C, Itkin Z, Chen L, Kazandijian D, Zhang J, Michalowski AM, Simmons JK, Keats J, Thomas CJ, Mock BA. Drug combinations identified by high-throughput screening promote cell cycle transition and upregulate Smad pathways in myeloma. Cancer Lett. 2023 Aug 1;568:216284. doi: 10.1016/j.canlet.2023.216284. Epub 2023 Jun 24. PMID: 37356470; PMCID: PMC10408729.
SEQUENCE No. (e.g., 1, 2, 3, etc.); […] (e.g., Cells, Incubation, Reagent, etc.); VALUE and DESCRIPTION.
1; Cells; 5 uL; white, solid bottom 1536-well Greiner assay plate.
2; Compounds; 23 nL; Kalypsis pin tool (Wako USA) equipped with a 1536-well pin head to transfer to the assay plates.
3; Incubation; 48 hours; 37C incubation.
4; Reagent;5uL; CellTiter Glo (Promega).
5; Detector; 425V; Luminescence; Viewlux PerkinElmer.
NOTES (numbers refer to Sequence numbers above)
1. The cell-based screening methods employed in this study were like those previously published. Briefly, the corresponding myeloma cell lines were screened in 1,536-well plates with 500 cells, 5-uL per well for inhibition of cell viability (assessed by measuring ATP levels with CellTiterGlo).
2. NCATS MIPE 4.0 library of approved and investigational drugs were added using the Kalypsis pin tool. Wells treated with DMSO only for 100% viability and media only cells for 0% viability were used as controls.
3. The assay plates were covered and incubated for 48 hours in a 37C, 5% CO2 incubator with controlled humidity.
4. After 48 hours, CellTilter-GloTM luminescent substrate mix (Promega) reagent was added to the assay plate and plates we incubated for 5 min at room temperature.
5. Signal was measured as median relative luminescence units on a ViewLux (PerkinElmer) multiplate reader.
[1] Heske CM, Davis MI, Baumgart JT, Wilson K, Gormally MV, Chen L, Zhang X, Ceribelli M, Duveau DY, Guha R, Ferrer M, Arnaldez FI, Ji J, Tran HL, Zhang Y, Mendoza A, Helman LJ, Thomas CJ. Matrix Screen Identifies Synergistic Combination of PARP Inhibitors and Nicotinamide Phosphoribosyltransferase (NAMPT) Inhibitors in Ewing Sarcoma. Clin Cancer Res. 2017 Dec 1;23(23):7301-7311. doi: 10.1158/1078-0432.CCR-17-1121. Epub 2017 Sep 12. PMID: 28899971; PMCID: PMC6636827.
Consider `CC(C)c1nn(-c2c(Cl)cccc2Cl)c2nc(Cc3ccc(OCCO)cc3)[nH]c(=O)c12`, for which the “viability (% of DMSO)” value is 97.8% (inactive). On to `CC(C)(C)c1cc(C(C)(C)C)c(NC(=O)c2c[nH]c3ccccc3c2=O)cc1O`, for which the “viability (% of DMSO)” value is 97.4% (inactive). With `CC(NCc1ccc2c(c1)nc(NC(=O)c1ccc(-c3cn[nH]c3)s1)n2CC(C)(C)O)C(C)(C)C` (stereo not given), the Potency is 0.235 µM (active).

As for `OCCCNc1cc(-c2ccnc(Nc3cccc(Cl)c3)n2)ccn1`, the Potency was 0.0526 µM (active). As for `Cc1ccc(CN2CCNCC2)cc1NC(=O)CNc1ccc(F)c(F)c1`, the “viability (% of DMSO)” value was 110% (inactive). `O=C(C=Cc1cccc(S(=O)(=O)Nc2ccccc2)c1)NO`: the Potency was 1.08 µM (active). Still for that read-out and setting: the same measure for `Nc1nc(Nc2ccc(S(N)(=O)=O)cc2)nn1C(=O)c1c(F)cccc1F`: 4.18 µM (active). As for `Cc1cc(Nc2nc(N[C@@H](C)c3ccc(F)cc3)c(C#N)cc2F)n[nH]1`, the Potency is 1.87 µM (active).

Take `Cc1c(Cn2c(C)nc3c(C(=O)O)cc(N4CCOCC4)cc32)cccc1C(F)(F)F`: the Potency was 20.9 µM (active). For the compound `CN(C1CCc2c(c3ccccc3n2CC(=O)O)C1)S(=O)(=O)c1ccc(F)cc1` (stereo not given), the Potency is 2.35 µM (active). On the same count and under the same terms, the same measure for `O=C(Nc1nc2cccc(-c3ccc(CN4CCS(=O)(=O)CC4)cc3)n2n1)C1CC1`: 8.33 µM (active); for `C=CC(=O)Nc1cc2c(Nc3ccc(F)c(Cl)c3)ncnc2cc1C#CC(C)(C)N1CCN(C)CC1`: 1.48 µM (active).

`COc1c(OCCCN2CCOCC2)ccc2c3n(c(=NC(=O)c4cnc(N)nc4)nc12)CCN3`: the Potency is 0.0129 µM (active). On to `Cc1nc2cnc3ccc(C#Cc4cccnc4)cc3c2n1-c1ccc(C(C)(C)C#N)cc1`, for which the “viability (% of DMSO)” value is 89.4% (inactive). Take `Cc1cn(-c2cc(NC(=O)c3ccc(C)c(Nc4nccc(-c5cccnc5)n4)c3)cc(C(F)(F)F)c2)cn1`: the Potency was 0.264 µM (active). In the case of `COc1ccc(C(=O)CC2(O)C(=O)Nc3c(Cl)ccc(Cl)c32)cc1` (stereo not given), the Potency is 1.18 µM (active). Regarding `Cc1cc(Nc2ncnc3ccc(-c4ccc(CNCCS(C)(=O)=O)o4)cc23)ccc1Oc1ccn2ncnc2c1`, the Potency was 1.18 µM (active). On the same count and under the same terms, under `Cc1cc(Nc2cc(N3CCN(C)CC3)nc(Sc3ccc(NC(=O)C4CC4)cc3)n2)n[nH]1` stands 5.9 µM (active). Consider `CCOc1ccccc1OCCNC(C)Cc1ccc(OC)c(S(N)(=O)=O)c1` (stereo not given), for which the “viability (% of DMSO)” value was 101% (inactive).

Turning to `O=c1[nH]c(=O)n(C2CCCO2)cc1F` (stereo not given), the “viability (% of DMSO)” value is 101% [at 92.2 µM] (inactive). For the compound `Nc1ccccc1NC(=O)c1ccc(CNC(=O)OCc2cccnc2)cc1`, the Potency is 0.418 µM (active). With `CCCCCN(CCC12CC3CC(CC(C3)C1)C2)C(=O)NCCCc1ccncc1`, the “viability (% of DMSO)” value is 81.6% (inactive).

Turning to `Nc1ccn([C@@H]2CS[C@H](CO)O2)c(=O)n1`, the “viability (% of DMSO)” value was 89.8% [at 92.2 µM] (inactive). As for `C[C@@H](Oc1cc(-c2cnn(C3CCNCC3)c2)cnc1N)c1c(Cl)ccc(F)c1Cl`, the Potency is 13.2 µM (active). Still for that read-out and setting: under `CCN1CCN(CC(=O)Nc2ccc(-c3cccc4c(=O)cc(N5CCOCC5)oc34)c3sc4ccccc4c23)CC1` stands 0.132 µM (active). On the same count and under the same terms, under `O=C(Nc1cc(C(F)(F)F)cc(C(F)(F)F)c1)c1cc(Cl)ccc1O` stands 0.132 µM (active).

For the compound `c1ccc2c(CCNc3ccc(Nc4ccncc4)cc3)c[nH]c2c1`, the Potency is 2.96 µM (active). Still for that read-out and setting: the same measure for `Cn1cc(-c2ccncc2)c(-c2ccc(OCc3ccc4ccccc4n3)cc2)n1`: 8.33 µM (active). As for `COC(=O)C[C@](O)(CCCC(C)(C)O)C(=O)O[C@@H]1C(OC)=C[C@]23CCCN2CCc2cc4c(cc2[C@H]13)OCO4`, the “viability (% of DMSO)” value was 111% (inactive). `CC1(O)CC(c2nc(-c3ccc4ccc(-c5ccccc5)nc4c3)c3c(N)nccn23)C1` (stereo not given): the Potency is 1.05 µM (active).

Take `COc1cc(Nc2ncc(F)c(Nc3ccc4c(n3)N(COP(=O)(O)O)C(=O)C(C)(C)O4)n2)cc(OC)c1OC`: the Potency is 1.18 µM (active). Still for that read-out and setting: under `CC(=O)Nc1nc(C)c(-c2ccc(Cl)c(S(=O)(=O)NCCO)c2)s1` stands 3.72 µM (active). For the compound `CC(=O)Nc1sc2c(c1-c1nc3ccccc3s1)CNC2`, the “viability (% of DMSO)” value is 91.2% (inactive). Turning to `O=C(C=Cc1cccnc1)NCCCCC1CCN(C(=O)c2ccccc2)CC1`, the Potency was 0.0148 µM (active). As for `Cn1c2cc(S(C)=O)sc2c2cnn(Cc3cccc(N)c3)c(=O)c21` (stereo not given), the “viability (% of DMSO)” value is 102% (inactive). Same read-out and setting: the same measure for `CC1=C(CO)C(=O)O[C@@H]([C@@H](C)[C@H]2CC[C@H]3[C@@H]4C[C@H]5O[C@]56[C@@H](O)C=CC(=O)[C@]6(C)[C@@H]4CC[C@]23C)C1`: 98.3% (inactive). As for `CCN(CC)CCCCNc1ncc2cc(-c3cc(OC)cc(OC)c3)c(NC(=O)NC(C)(C)C)nc2n1`, the Potency is 18.7 µM (active).

On to `O=C(Nc1cn[nH]c1-c1nc2ccc(CN3CCOCC3)cc2[nH]1)NC1CC1`, for which the Potency was 2.96 µM (active). Still for that read-out and setting: the same measure for `CNC(=O)CN1CCC(Oc2cc3c(Nc4cccc(Cl)c4F)ncnc3cc2OC)CC1`: 0.0148 µM (active); for `C=C1C(=CC=C2CCCC3(C)[C@@H]([C@H](C)C=CC=CC(O)(CC)CC)CC[C@@H]23)C[C@@H](O)C[C@@H]1O` (stereo not given in full): 20.9 µM (active).
